Data on 35 sequences can be found in paper PMC5869772, “Quantitative profiling of BATF family proteins/JUNB/IRF hetero-trimers using Spec-seq”.

Common to all, as to assay: Spec-seq (EMSA and sequencing of bound and unbound bands); 100 nM BATFx-JUNB, 1 uM dsDNA library, 50 mM K acetate, 20 mM Tris-acetate, 10 mM Mg acetate, 100 ug/ml BSA, pH 7.9, 10% glycerol, 30 min on ice; native 9% PAGE at 4 C; low values mean tight binding
Holding throughout (conditions): protein: recombinant;recombinant; tags: N-terminal mCherry-TEV, cleaved off;C-terminal 6His; copies: 1;1; dsDNA, one strand shown
Background: A gel shift assay detects complexes by their altered migration in electrophoresis.

One experiment has as its target T1, BATF;JUNB (human;human, UniProt Q16520;P17275 1-125;148-347, |).
T1 sequence 1: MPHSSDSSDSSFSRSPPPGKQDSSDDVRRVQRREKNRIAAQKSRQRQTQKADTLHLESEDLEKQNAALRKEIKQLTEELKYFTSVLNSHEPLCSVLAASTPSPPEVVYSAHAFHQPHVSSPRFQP
T1 sequence 2: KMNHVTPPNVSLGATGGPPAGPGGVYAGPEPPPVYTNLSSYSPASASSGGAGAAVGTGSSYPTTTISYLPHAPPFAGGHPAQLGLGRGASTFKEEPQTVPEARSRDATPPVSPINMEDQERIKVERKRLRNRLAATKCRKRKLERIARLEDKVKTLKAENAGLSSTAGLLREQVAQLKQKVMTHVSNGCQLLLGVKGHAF
Summed up:
(§1)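 The protein, at 100 nM, was incubated with 1 μM double-stranded degenerate DNA library for 30 min on ice in NEB Cutsmart buffer with 10% glycerol, then resolved by native 9% PAGE at 4 °C. Excised bound and unbound bands were PCR-barcoded and Illumina-sequenced, and each sequence's relative binding energy in kT is −ln of its bound/unbound read-count ratio.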

The next experiment concerns the target T2, BATF2 (bZIP);JUNB (human;human, UniProt Q8N1L9;P17275 1-142;148-347, |).
T2 sequence 1: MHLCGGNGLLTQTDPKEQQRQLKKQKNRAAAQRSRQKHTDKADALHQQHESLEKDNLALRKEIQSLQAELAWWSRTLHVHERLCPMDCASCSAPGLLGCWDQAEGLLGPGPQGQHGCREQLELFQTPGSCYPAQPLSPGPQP
T2 sequence 2: T1 sequence 2
Summed up:
as §1

The target of a further experiment is T3, BATF3;JUNB (human;human, UniProt Q9NR55;P17275 1-127;148-347, |).
T3 sequence 1: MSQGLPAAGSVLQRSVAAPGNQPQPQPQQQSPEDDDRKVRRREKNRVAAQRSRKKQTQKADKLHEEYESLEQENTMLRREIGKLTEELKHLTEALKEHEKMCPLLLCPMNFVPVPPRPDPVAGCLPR
T3 sequence 2: T1 sequence 2
Summed up: as §1

In the case of “GATAGTCTCATTTTCACCCCGTGAAACTGGGTCATTGTTCCATTACAGTATCTGT”, the binding signal in the experiment with BATF;JUNB came out at 0.364 kT; in the experiment with BATF2 (bZIP);JUNB, 0.724 kT; in the experiment with BATF3;JUNB it was 0.562 kT.

“GATAGTCTCATTTTCACCCCGTGAAATGAGTGACTTGTTCCATTACAGTATCTGT”: the binding signal with BATF;JUNB was 0.0645 kT; with BATF2 (bZIP);JUNB it was 0.827 kT; in the experiment with BATF3;JUNB, 0.384 kT.

“GATAGTCTCATTTTCACCCCGTGAAAGTGTGTCATTGTTCCATTACAGTATCTGT”: the results for the binding signal with BATF;JUNB, with BATF2 (bZIP);JUNB and with BATF3;JUNB were -0.342 kT, -0.00937 kT and -0.359 kT, respectively.

With “GATAGTCTCATTTTCACCCCGTGAAATGACTCGGTTGTTCCATTACAGTATCTGT”, the binding signal with BATF;JUNB is -0.246 kT; in the experiment with BATF2 (bZIP);JUNB, 0.589 kT; with BATF3;JUNB, 0.398 kT.

Turning to “GATAGTCTCATTTTCACCCCGTGAAATGAGGCAATTGTTCCATTACAGTATCTGT”, the binding signal turned out to be 0.661 kT with BATF;JUNB, 1.12 kT in the experiment with BATF2 (bZIP);JUNB and 0.808 kT with BATF3;JUNB.

Consider “GATAGTCTCATTTTCACCCCGTGAAATGGAGTCATTGTTCCATTACAGTATCTGT”, for which the binding signal is -0.329 kT with BATF;JUNB, 0.239 kT with BATF2 (bZIP);JUNB and -0.305 kT with BATF3;JUNB.

Turning to “GATAGTCTCATTTTCACCCCGTGAAATGACACAGTTGTTCCATTACAGTATCTGT”, the binding signal came out at 0.189 kT in the experiment with BATF;JUNB, 0.717 kT in the experiment with BATF2 (bZIP);JUNB and 0.492 kT with BATF3;JUNB.

Take “GATAGTCTCATTTTCACCCCGTGAAATGACGTCTTTGTTCCATTACAGTATCTGT”: the results for the binding signal in the experiment with BATF;JUNB, with BATF2 (bZIP);JUNB and with BATF3;JUNB were -0.0562 kT, 0.447 kT and -0.318 kT, respectively.

Turning to “GATAGTCTCATTTTCACCCCGTGAAATGAGCCAATTGTTCCATTACAGTATCTGT”, the binding signal with BATF;JUNB was determined as 0.591 kT; in the experiment with BATF2 (bZIP);JUNB, 1.4 kT; in the experiment with BATF3;JUNB, 0.829 kT.

On to “GATAGTCTCATTTTCACCCCGTGAAATCACGTCATTGTTCCATTACAGTATCTGT”, for which the binding signal was -0.743 kT with BATF;JUNB, -0.494 kT in the experiment with BATF2 (bZIP);JUNB and -1.33 kT with BATF3;JUNB.

With “GATAGTCTCATTTTCACCCCGTGAAATGACTGACTTGTTCCATTACAGTATCTGT”, the binding signal was -0.088 kT in the experiment with BATF;JUNB, 0.456 kT in the experiment with BATF2 (bZIP);JUNB and 0.305 kT in the experiment with BATF3;JUNB.

As to “GATAGTCTCATTTTCACCCCGTGAAATGACGTCGTTGTTCCATTACAGTATCTGT”, the results for the binding signal in the experiment with BATF;JUNB, with BATF2 (bZIP);JUNB and in the experiment with BATF3;JUNB were -0.291 kT, 0.27 kT and -0.759 kT, respectively.

For “GATAGTCTCATTTTCACCCCGTGAAATTAAGTCATTGTTCCATTACAGTATCTGT”, the results for the binding signal with BATF;JUNB, with BATF2 (bZIP);JUNB and with BATF3;JUNB were -0.398 kT, -0.048 kT and -0.719 kT, respectively.

Regarding “GATAGTCTCATTTTCACCCCGTGAAAGCGAGTCATTGTTCCATTACAGTATCTGT”, the values for the binding signal with BATF;JUNB, in the experiment with BATF2 (bZIP);JUNB and with BATF3;JUNB were -0.514 kT, 0.234 kT and -0.148 kT, respectively.

Take “GATAGTCTCATTTTCACCCCGTGAAATGAGTTAATTGTTCCATTACAGTATCTGT”: the binding signal with BATF;JUNB was found to be 0.138 kT; with BATF2 (bZIP);JUNB, 0.697 kT; with BATF3;JUNB it was 0.279 kT.

Regarding “GATAGTCTCATTTTCACCCCGTGAAATGACTAACTTGTTCCATTACAGTATCTGT”, the binding signal with BATF;JUNB is -0.35 kT; with BATF2 (bZIP);JUNB, 0.462 kT; with BATF3;JUNB, 0.0773 kT.

For the sequence “GATAGTCTCATTTTCACCCCGTGAAACTCAGTCATTGTTCCATTACAGTATCTGT”, the results for the binding signal with BATF;JUNB, in the experiment with BATF2 (bZIP);JUNB and with BATF3;JUNB were -0.328 kT, 0.236 kT and 0.0164 kT, respectively.

For the sequence “GATAGTCTCATTTTCACCCCGTGAAATGACGTCATTGTTCCATTACAGTATCTGT”, the binding signal with BATF;JUNB is -1.05 kT; in the experiment with BATF2 (bZIP);JUNB it was -1.32 kT; with BATF3;JUNB, -1.75 kT.

With “GATAGTCTCATTTTCACCCCGTGAAAATAAGTCATTGTTCCATTACAGTATCTGT”, the binding signal with BATF;JUNB was -0.448 kT; in the experiment with BATF2 (bZIP);JUNB, -0.0249 kT; with BATF3;JUNB, -0.395 kT.

Turning to “GATAGTCTCATTTTCACCCCGTGAAATGAGTGAGTTGTTCCATTACAGTATCTGT”, the binding signal was -0.103 kT in the experiment with BATF;JUNB, 0.64 kT with BATF2 (bZIP);JUNB and 0.377 kT with BATF3;JUNB.

With “GATAGTCTCATTTTCACCCCGTGAAATGACTGAATTGTTCCATTACAGTATCTGT”, the binding signal with BATF;JUNB is -0.087 kT; in the experiment with BATF2 (bZIP);JUNB, 0.382 kT; with BATF3;JUNB, 0.179 kT.

Regarding “GATAGTCTCATTTTCACCCCGTGAAATGAGTAATTTGTTCCATTACAGTATCTGT”, the binding signal with BATF;JUNB was -0.4 kT; in the experiment with BATF2 (bZIP);JUNB it was 0.147 kT; with BATF3;JUNB it was -0.208 kT.

Regarding “GATAGTCTCATTTTCACCCCGTGAAATGACTCAATTGTTCCATTACAGTATCTGT”, the binding signal with BATF;JUNB was -0.531 kT; with BATF2 (bZIP);JUNB it was -0.145 kT; with BATF3;JUNB, -0.634 kT.

In the case of “GATAGTCTCATTTTCACCCCGTGAAACTTAGTCATTGTTCCATTACAGTATCTGT”, the binding signal in the experiment with BATF;JUNB was -0.834 kT; with BATF2 (bZIP);JUNB, -0.172 kT; with BATF3;JUNB it was -0.762 kT.

Turning to “GATAGTCTCATTTTCACCCCGTGAAATGAGGCACTTGTTCCATTACAGTATCTGT”, the binding signal with BATF;JUNB stood at 0.813 kT; with BATF2 (bZIP);JUNB, 1.32 kT; with BATF3;JUNB, 1.29 kT.

In the case of “GATAGTCTCATTTTCACCCCGTGAAATGAGTCTCTTGTTCCATTACAGTATCTGT”, the results for the binding signal with BATF;JUNB, with BATF2 (bZIP);JUNB and with BATF3;JUNB were 0.273 kT, 1.09 kT and 0.936 kT, respectively.

Take “GATAGTCTCATTTTCACCCCGTGAAATGACTCAGTTGTTCCATTACAGTATCTGT”: the results for the binding signal with BATF;JUNB, in the experiment with BATF2 (bZIP);JUNB and in the experiment with BATF3;JUNB were -0.786 kT, -0.202 kT and -0.697 kT, respectively.

On to “GATAGTCTCATTTTCACCCCGTGAAATGATTCATTTGTTCCATTACAGTATCTGT”, for which the figures for the binding signal with BATF;JUNB, with BATF2 (bZIP);JUNB and in the experiment with BATF3;JUNB were -0.784 kT, -0.369 kT and -0.839 kT, respectively.

“GATAGTCTCATTTTCACCCCGTGAAATGAGTCCGTTGTTCCATTACAGTATCTGT”: the binding signal was 0.231 kT with BATF;JUNB, 1.26 kT with BATF2 (bZIP);JUNB and 1.04 kT in the experiment with BATF3;JUNB.

Consider “GATAGTCTCATTTTCACCCCGTGAAATGACTGATTTGTTCCATTACAGTATCTGT”, for which the binding signal in the experiment with BATF;JUNB was -0.224 kT; with BATF2 (bZIP);JUNB, 0.321 kT; in the experiment with BATF3;JUNB it was 0.106 kT.

Turning to “GATAGTCTCATTTTCACCCCGTGAAAGGGAGTCATTGTTCCATTACAGTATCTGT”, the values for the binding signal in the experiment with BATF;JUNB, with BATF2 (bZIP);JUNB and with BATF3;JUNB were -0.148 kT, 0.485 kT and 0.287 kT, respectively.

For the sequence “GATAGTCTCATTTTCACCCCGTGAAATGGCTCATTTGTTCCATTACAGTATCTGT”, the binding signal with BATF;JUNB came out at 0.393 kT; in the experiment with BATF2 (bZIP);JUNB, 1.11 kT; in the experiment with BATF3;JUNB, 0.838 kT.

For the sequence “GATAGTCTCATTTTCACCCCGTGAAAGTCAGTCATTGTTCCATTACAGTATCTGT”, the binding signal is -0.0489 kT with BATF;JUNB, 0.348 kT with BATF2 (bZIP);JUNB and 0.152 kT in the experiment with BATF3;JUNB.

With “GATAGTCTCATTTTCACCCCGTGAAATGAGTCCCTTGTTCCATTACAGTATCTGT”, the binding signal in the experiment with BATF;JUNB stood at 0.424 kT; with BATF2 (bZIP);JUNB it was 1.38 kT; in the experiment with BATF3;JUNB it was 1.03 kT.

Take “GATAGTCTCATTTTCACCCCGTGAAATGAGTCTTTTGTTCCATTACAGTATCTGT”: the binding signal in the experiment with BATF;JUNB was 0.0504 kT; with BATF2 (bZIP);JUNB, 1.04 kT; in the experiment with BATF3;JUNB it was 0.768 kT.
